# Activity calls are given as the source filed them. How the calls were made is not given here.
# Test: Vero 76 cell cytotoxicity, dose response, cytotoxicity control, set 2 (AID 602240)
# Settings: Vero 76 cells viability, cytotoxicity counter-screen for VEEV; series mostly up to 50 µM
row,SMILES,outcome
1,CCN1CCN(Cc2nc3ccc([N+](=O)[O-])cc3c(=O)n2-c2ccccc2F)CC1,inactive
2,O=c1nc(Nc2ccc(OCc3ccccc3)cc2)sc2ncccc12,inactive
3,Clc1ccc2nnnc(-c3ccccc3)c2c1,inactive
4,O=c1c2cc([N+](=O)[O-])ccc2nc(CN2CCN(c3ccccc3)CC2)n1-c1ccccc1F,inactive
5,O=C(Oc1ccc2ccccc2c1Br)N1CCCCCC1,inactive
